Each structure is given as a SMILES string. The whole screen tested about 220,000 compounds, of which about 830 (0.38%) were called active. A selection follows. Results with a measured potency or affinity are listed apart. A number with no mark means an inactive call.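 The calls were made as follows: active = compound inhibiting the enzyme by more than half at any dose during confirmatory dose-response retesting; inconclusive = strong single-dose inhibitors picked by rank but not retested; inactive = the rest.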

In this test the target is Leucine aminopeptidase (Plasmodium falciparum (isolate 3D7)) (UniProt Q8IL11). Kind of test: P. falciparum M17LAP inhibitors, primary screen, biochemical, fluorogenic H-Leu-NHMec substrate, 1536-well (AID 1619).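 Also: plate controls were full reaction with DMSO carrier for no effect and no enzyme background for full effect.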 Particulars: recombinant M17LAP, H-Leu-NHMec fluorogenic kinetic assay; at 30 µM; stronger effect = higher value.
Sequence of Leucine aminopeptidase (Plasmodium falciparum (isolate 3D7)) (Q8IL11 whole entry, looked up): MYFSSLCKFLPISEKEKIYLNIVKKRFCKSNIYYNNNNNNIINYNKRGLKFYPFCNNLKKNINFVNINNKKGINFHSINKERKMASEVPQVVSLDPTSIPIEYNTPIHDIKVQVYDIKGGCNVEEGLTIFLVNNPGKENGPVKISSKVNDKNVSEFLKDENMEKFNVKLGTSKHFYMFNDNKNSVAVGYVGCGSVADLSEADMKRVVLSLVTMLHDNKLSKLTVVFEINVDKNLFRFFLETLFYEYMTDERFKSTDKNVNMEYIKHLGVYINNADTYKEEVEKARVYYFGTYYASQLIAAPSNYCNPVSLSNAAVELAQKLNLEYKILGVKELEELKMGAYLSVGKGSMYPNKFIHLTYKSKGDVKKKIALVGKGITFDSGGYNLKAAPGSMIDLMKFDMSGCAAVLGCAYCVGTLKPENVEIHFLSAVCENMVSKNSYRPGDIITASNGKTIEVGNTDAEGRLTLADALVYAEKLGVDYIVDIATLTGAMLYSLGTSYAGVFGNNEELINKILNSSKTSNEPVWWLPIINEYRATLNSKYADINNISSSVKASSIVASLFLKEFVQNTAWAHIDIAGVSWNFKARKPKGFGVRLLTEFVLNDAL
The term inhibition denotes the change of the read-out against control, counted positive when it falls. For the molecule `COc1ccc(N=C2NC(=O)/C(=C/C=C/c3ccccc3)S2)cc1`, the inhibition was 3.51%.
As to `CCc1ccc(C2CC(c3ccc(Cl)cc3)n3nc(N)nc3N2)cc1` (configuration not stated), the inhibition was -1.74%.
Take `CCC(CC)Nc1ccc(C(CC(N)=O)NC(=O)Cc2ccc(Br)cc2)cc1[N+](=O)[O-]` (configuration not stated): the inhibition was -4.54%.
In the case of `CN(C)c1ccnc2sc(C(=O)NCc3ccccc3)c(N)c12` it was -4.21%; in that of `Cc1ccc(NC(=O)CCC(=O)OCC(=O)c2ccc(Oc3ccc([N+](=O)[O-])cc3)cc2)c(C)c1`, 13.8%; in that of `CC(C)c1nnc(NC(=O)CSc2nnc(NC(=O)c3c(F)cccc3F)s2)s1`, 2.85%.
In the case of `COc1ccc(NC(=O)CSc2nnc(NC(=O)c3ccco3)s2)cc1` it was 22.5%.
In the case of `Cc1cccc(C)c1NC(=O)CSc1nnc(NC(=O)c2ccccc2C(=O)O)s1` it was 19.1%; in that of `O=C(CSc1nnc(NC(=O)c2ccco2)s1)Nc1ccc(F)cc1`, -1.02%.
`C=CCn1cnc2sc(C(=O)Nc3ccccc3OC)c(C)c2c1=O`: the inhibition was 7.04%.
In the case of `Clc1ccc(-c2cc(COc3ccc4ccccc4c3)no2)cc1` it was -2.54%; in that of `COc1ccc(C(=O)CSc2nc(N)nc(SC)c2C#N)cc1`, -5.8%.
As for `CCN1C(=O)/C(=C\c2ccc(-c3ccc([N+](=O)[O-])cc3OC)o2)SC1=Nc1cccc(C(=O)O)c1`, the figure is 28.7%.
In the case of `CN1C(=O)/C(=C/c2ccco2)SC1=Nc1ccc(N2CCOCC2)cc1` it was -4.86%.
As to `CCOC(=O)c1sc(-c2ccccn2)nc1C`, the inhibition was 10.5%.
For the molecule `C/C(O)=C(\C#N)c1nc2ccccc2[nH]1`, the inhibition is 1.5%.
With `CCN(CC)S(=O)(=O)c1ccc(Cl)c(NC(=O)CCCCl)c1`, the inhibition is 8.77%.
As for `NC(=O)C1CCN(C(=O)c2ccc(CS(=O)(=O)c3c(Cl)cccc3Cl)o2)CC1`, the figure is 1.58%; as for `CCCCn1c(N)c(Br)c(=O)[nH]c1=O`, 10%; as for `COc1ccc(OC)c(/C=N/NC(=O)CC2C(=O)NN=C2C)c1` (configuration not stated), -164%.
In the case of `CCOc1cccc(/C=N/NC(=O)CC2C(=O)NN=C2C)c1O` (configuration not stated) it was 3.72%.
Take `COc1cc(OC)c(OC)cc1/C=N/NC(=O)CC1C(=O)NN=C1C` (configuration not stated): the inhibition was 53.3%.
In the case of `COc1cc(/C=N/NC(=O)CC2C(=O)NN=C2C)ccc1O` (configuration not stated) it was 10.4%.
As for `CCCn1c(C2CC(=O)N(c3ccc(C)cc3)C2)nc2ccccc21` (configuration not stated), the figure is 4.53%; as for `O=C(Nc1cccc(F)c1)/C(=C\c1cccnc1)NC(=O)c1cccs1`, 7.11%; as for `CC1=C(C#N)C(=O)NC(=O)/C1=C\c1ccc(-c2cc(C)c(C)cc2[N+](=O)[O-])o1`, 24.2%.
As for `CC1=C(C#N)C(=O)NC(=O)/C1=C/c1ccc(-c2ccc(S(N)(=O)=O)cc2)o1`, the figure is 35.6%.

Source of the values: PubChem BioAssay AID1619 (SRMLSC, 2009).
